Test [1] addresses RecQ-like DNA helicase BLM (Homo sapiens) (UniProt P54132). The test can be described thus: qHTS Validation Assay for Inhibitors of Bloom's syndrome helicase (BLM) (AID 2364). In a few lines: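 BLM 50 nM in 25 mM Tris-HCl pH 8.0, 5 mM NaCl, 2 mM MgCl2, 1 mM DTT, 0.01% Tween-20, 2.5 ug/ml poly(dI-dC); 15 min cpd preinc, RT. Start: 200 nM forked DNA + 2 mM ATP (final). TAMRA read, 2 reads 2 h apart.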

Test [2] is described as follows: High Content Imaging Cell-Based qHTS for Inhibitors of the mTORC1 Signaling Pathway in MEF (Tsc2-/-, p53-/-) Cells (AID 2666).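 Further: percent of cells scored positive for phospho-rpS6 Ser235/236 immunostaining by imaging.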 The method, boiled down: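 Inhibition of rpS6 phosphorylation is measured by immunofluorescence imaging in empty-vector Tsc2-/-, p53-/- mouse embryonic fibroblasts after 24 hrs compound exposure at 37 degree Celsius. Results are reported as % positive cells per well.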
A general note: In qHTS, concentration-response curves come from the screen itself.

A short description of test [3]: High Content Imaging Cell-Based qHTS for Inhibitors of the mTORC1 Signaling Pathway in MEF Cells (AID 2667).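 Further: Tsc2-/- p53-/- MEFs stably re-expressing wild-type Tsc2 exposed 24 h; series mostly up to about 38 µM.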 The method, boiled down:
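Fixed-cell imaging of phospho-S6 (Ser235/236, Alexa-488) after 24 hrs of compound treatment at 37 degree Celsius. Signal was normalized to Hoechst, and thresholds from the highest and lowest wells split cells into % active versus % non-active.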

Test [4] is described as follows: Cytometry Cell-Based qHTS for Inhibitors of the mTORC1 Signaling Pathway in MEF cells (AID 2668). Further: potency means the concentration at half of the fitted maximal effect. The method, boiled down: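 WT MEFs (Tsc2-/-, p53-/- stably re-expressing WT Tsc2) in DMEM + 10% FBS received compounds 24 hrs after plating, for 24 hrs at 37 degree Celsius. Fixed cells stained with Alexa-488 anti-phospho-rpS6 Ser235/236 and propidium iodide; laser-scanning cytometry read-out.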

A short description of test [5]: Validation screen for small molecules that induce DNA re-replication in MCF 10A normal breast cells (AID 463097). Further: nearly all actives have a fitted effect of over 60% in size. In a few lines:
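Readout: Hoechst nuclear fluorescence intensity, 405 ex / 500-530 em, by scanning plate imager; re-replication scored as increase in nuclei with elevated DNA content. Cells exposed to compound 48 hr, 37 C, 5% CO2 beforehand.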

The target in test [6] is Ubiquitin carboxyl-terminal hydrolase 2 (Homo sapiens) (UniProt O75604). The test can be described thus: qHTS Validation Assay for Inhibitors of Ubiquitin-specific Protease USP2a Using CHOP2 as the Reporter (AID 463106). In a few lines: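 Inhibition is expressed relative to NEM as the full-inhibition control, with concentration-response curves classed by fit quality, magnitude and activity. Enzyme (USP2 core, 10nM) meets 25nM Ub-CHOP2 after compound preincubation; readings are taken at 60min.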
Ubiquitin carboxyl-terminal hydrolase 2 (Homo sapiens), sequence (O75604 whole entry, looked up): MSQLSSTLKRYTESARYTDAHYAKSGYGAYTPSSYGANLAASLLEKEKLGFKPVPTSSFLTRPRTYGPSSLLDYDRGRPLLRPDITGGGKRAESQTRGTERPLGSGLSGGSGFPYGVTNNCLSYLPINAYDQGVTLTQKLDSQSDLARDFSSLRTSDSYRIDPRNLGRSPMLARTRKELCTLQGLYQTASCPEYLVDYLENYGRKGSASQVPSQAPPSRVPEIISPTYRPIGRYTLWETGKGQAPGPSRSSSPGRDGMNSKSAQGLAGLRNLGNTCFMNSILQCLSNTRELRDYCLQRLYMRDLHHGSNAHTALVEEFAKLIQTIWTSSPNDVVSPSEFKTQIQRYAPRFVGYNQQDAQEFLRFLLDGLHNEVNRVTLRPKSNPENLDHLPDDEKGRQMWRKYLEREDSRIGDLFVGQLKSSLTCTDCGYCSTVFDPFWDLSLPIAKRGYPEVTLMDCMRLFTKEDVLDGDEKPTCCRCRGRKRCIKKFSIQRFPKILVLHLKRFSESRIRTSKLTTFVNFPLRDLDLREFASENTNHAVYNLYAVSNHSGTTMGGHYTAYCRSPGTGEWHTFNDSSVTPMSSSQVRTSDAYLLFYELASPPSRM

The target of test [7] is Tumor susceptibility gene 101 protein (Homo sapiens) (UniProt Q99816). The test can be described thus: qHTS Validation Assay for Iinhibitors of HIV-1 Budding by Blocking the Interaction of PTAP/TSG101 (AID 485342; calls by dose curve). In a few lines:
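Tsg101 binding domain (10 uM final) in pH 7.5 HEPES/NaCl/Tween 20/EDTA/TCEP buffer was mixed with pin-transferred compounds, then FITC-labeled PTAP peptide (50 nM final) was added; after 20 min at r.t., fluorescence polarization was read.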

A short description of test [8]: qHTS Validation Assay to Find Inhibitors of Chronic Active B-Cell Receptor Signaling (AID 485345; active means well fitted curve in the direction sought with a large enough effect in the main read-out, with a control signal flat, not every such curve was filed as active). In a few lines:
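TMD8 ABC-DLBCL cells with dox-inducible green luciferase–IκBα fusion and red native luciferase; compounds 46 uM–3 nM, 4 h at 37C with doxycycline in 0.5% FBS IMDM. Green/red ratio normalized to basal and 10 uM MG-132.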

The target of test [9] is DNA polymerase III PolC-type (Bacillus subtilis (strain 168)) (UniProt P13267). The test can be described thus: qHTS Validation Assay for the Inhibitors of DNA Replication in Gram-Positive Bacteria (AID 485295).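 Further: PicoGreen fluorescence of double-stranded DNA made on primed circular M13 template; series mostly up to about 57 µM.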 In a few lines: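 Reconstituted B. subtilis holoenzyme (Pol III, beta clamp, SSB, primase) was preincubated with compound at room temperature, then given single-stranded circular M13Gori plus dNTPs and NTPs. EDTA-containing PicoGreen stopped the reaction, and dsDNA product was read by fluorescence.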
DNA polymerase III PolC-type (Bacillus subtilis (strain 168)), sequence (P13267 whole entry, looked up): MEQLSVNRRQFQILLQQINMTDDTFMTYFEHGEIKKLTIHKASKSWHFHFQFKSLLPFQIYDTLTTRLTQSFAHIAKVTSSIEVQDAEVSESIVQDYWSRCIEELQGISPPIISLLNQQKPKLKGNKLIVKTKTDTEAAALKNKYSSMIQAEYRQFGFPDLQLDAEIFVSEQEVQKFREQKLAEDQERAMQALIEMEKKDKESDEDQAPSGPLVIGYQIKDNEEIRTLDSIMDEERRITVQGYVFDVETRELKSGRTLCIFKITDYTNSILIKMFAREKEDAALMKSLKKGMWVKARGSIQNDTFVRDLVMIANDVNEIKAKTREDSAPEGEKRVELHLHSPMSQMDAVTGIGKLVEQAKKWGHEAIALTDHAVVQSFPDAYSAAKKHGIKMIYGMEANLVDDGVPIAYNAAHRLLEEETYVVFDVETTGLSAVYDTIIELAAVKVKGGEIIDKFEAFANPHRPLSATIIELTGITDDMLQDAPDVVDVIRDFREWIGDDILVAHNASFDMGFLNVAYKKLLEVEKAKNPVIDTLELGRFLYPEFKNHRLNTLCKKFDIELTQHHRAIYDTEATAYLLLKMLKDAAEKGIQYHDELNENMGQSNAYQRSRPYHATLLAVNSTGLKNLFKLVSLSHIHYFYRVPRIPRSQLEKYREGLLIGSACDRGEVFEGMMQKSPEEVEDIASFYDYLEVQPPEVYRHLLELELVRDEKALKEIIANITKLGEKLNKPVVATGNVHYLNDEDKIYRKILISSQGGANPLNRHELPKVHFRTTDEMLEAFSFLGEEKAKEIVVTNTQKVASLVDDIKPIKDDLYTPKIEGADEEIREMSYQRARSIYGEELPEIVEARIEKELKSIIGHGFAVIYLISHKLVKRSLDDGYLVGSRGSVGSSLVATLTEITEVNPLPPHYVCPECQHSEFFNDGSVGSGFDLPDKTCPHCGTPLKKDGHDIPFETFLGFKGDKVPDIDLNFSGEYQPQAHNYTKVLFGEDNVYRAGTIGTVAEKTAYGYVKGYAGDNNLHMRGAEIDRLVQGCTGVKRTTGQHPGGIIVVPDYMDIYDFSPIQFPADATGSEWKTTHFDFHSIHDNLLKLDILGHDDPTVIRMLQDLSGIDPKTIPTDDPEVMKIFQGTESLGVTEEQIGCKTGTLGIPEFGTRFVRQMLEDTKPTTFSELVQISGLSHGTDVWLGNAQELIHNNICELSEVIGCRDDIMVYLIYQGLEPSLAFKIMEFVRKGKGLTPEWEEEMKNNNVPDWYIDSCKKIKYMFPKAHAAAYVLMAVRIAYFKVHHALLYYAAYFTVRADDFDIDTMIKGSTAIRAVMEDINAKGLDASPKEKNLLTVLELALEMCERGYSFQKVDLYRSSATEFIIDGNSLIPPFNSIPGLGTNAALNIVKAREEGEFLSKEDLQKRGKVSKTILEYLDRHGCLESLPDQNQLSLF

Records with an inconclusive call do not appear. Activity calls are given as the source filed them. Unless noted, the call rests on the fitted dose curve; in most records, active means well fitted curve in the direction sought with a large enough effect; inconclusive means small, poorly fitted or top-dose-only effect, or another doubt; inactive means no such curve, though single readings can be large; an effect the other way counts as inactive or inconclusive.

Tumor susceptibility gene 101 protein (Homo sapiens), sequence (Q99816 whole entry, looked up, the tested form may be a part): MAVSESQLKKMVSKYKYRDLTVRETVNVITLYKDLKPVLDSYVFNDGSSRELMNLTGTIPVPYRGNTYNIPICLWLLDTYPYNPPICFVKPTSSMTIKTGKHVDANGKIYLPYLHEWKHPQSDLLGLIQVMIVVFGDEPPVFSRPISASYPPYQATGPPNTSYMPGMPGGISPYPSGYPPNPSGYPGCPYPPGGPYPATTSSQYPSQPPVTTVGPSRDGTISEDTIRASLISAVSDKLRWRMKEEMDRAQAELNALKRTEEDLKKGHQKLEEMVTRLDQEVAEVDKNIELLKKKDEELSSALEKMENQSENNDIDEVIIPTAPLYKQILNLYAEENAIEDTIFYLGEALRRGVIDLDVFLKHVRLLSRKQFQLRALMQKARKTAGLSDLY
RecQ-like DNA helicase BLM (Homo sapiens), sequence (P54132 whole entry, looked up): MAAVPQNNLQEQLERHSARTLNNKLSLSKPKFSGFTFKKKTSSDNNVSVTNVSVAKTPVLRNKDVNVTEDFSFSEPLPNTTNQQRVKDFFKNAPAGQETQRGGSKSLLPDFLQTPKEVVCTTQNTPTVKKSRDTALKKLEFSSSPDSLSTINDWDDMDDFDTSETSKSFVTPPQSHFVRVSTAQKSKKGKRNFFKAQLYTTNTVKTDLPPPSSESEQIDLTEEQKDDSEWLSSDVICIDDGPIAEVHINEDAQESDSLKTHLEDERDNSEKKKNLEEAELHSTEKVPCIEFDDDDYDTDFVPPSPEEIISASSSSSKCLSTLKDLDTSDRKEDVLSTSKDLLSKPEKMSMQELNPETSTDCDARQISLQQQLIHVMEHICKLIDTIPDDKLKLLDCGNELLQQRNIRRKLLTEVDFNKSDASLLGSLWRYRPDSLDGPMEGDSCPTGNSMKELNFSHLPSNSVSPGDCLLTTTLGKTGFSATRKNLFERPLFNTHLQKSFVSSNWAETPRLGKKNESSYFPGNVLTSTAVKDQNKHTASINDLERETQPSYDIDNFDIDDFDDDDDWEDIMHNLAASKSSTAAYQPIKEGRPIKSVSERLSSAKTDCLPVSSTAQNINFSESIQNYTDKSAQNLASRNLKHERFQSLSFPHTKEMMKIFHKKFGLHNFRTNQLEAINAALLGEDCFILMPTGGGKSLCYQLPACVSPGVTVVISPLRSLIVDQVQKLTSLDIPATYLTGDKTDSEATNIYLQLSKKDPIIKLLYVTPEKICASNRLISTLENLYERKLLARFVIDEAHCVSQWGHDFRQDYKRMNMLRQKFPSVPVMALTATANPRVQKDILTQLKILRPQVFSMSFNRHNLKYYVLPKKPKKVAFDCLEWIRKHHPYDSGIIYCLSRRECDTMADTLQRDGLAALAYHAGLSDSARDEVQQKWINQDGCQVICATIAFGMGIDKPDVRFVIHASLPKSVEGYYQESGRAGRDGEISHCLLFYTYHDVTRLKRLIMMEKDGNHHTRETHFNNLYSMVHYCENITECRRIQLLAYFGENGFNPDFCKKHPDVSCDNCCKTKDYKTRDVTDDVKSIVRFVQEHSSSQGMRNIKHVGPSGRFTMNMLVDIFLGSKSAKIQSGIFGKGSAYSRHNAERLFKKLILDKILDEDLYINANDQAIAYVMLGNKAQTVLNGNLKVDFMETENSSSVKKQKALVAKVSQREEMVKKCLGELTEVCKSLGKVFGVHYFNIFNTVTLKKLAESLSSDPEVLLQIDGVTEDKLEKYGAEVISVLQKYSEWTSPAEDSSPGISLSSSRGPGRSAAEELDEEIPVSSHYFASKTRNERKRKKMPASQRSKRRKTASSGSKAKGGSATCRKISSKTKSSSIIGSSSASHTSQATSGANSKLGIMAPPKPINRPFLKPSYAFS

Turning to `CC(CN(C)C)CN1c2ccccc2CCc2ccccc21` (configuration not stated), the outcome in test [1], in test [5], in test [6], in test [7] and in test [8] was inactive. In addition, the Potency result in [2], in [3] and in test [4] was “inactive” in each case.
With `COCCOC(=O)C1=C(C)NC(C)=C(C(=O)OC/C=C/c2ccccc2)C1c1cccc([N+](=O)[O-])c1` (configuration not stated), the Potency entry in test [2], in [3] and in test [4] was “inactive” in each case. Besides, the outcome in [6] and in test [7] was inactive.
For the compound `Nc1ncnc2c1ncn2[C@@H]1O[C@H](CO)[C@@H](O)[C@H]1O`, the Potency entry in test [2], in [3] and in [4] was “inactive” each time. Also, the compound was classed as inactive in [6] and in test [7].
`CC(C)(C)c1onc(OCP(=O)(O)O)c1CC(N)C(=O)O` (configuration not stated): the Potency result in test [2], in test [3] and in [4] was “inactive” throughout. The result in test [5], in [6], in [7] and in test [8] was inactive.
As for `C#CCN(C)Cc1ccccc1`, the Potency entry in test [2], in test [3] and in [4] was “inactive” each time. Further, the compound was called inactive in test [5], in test [6], in [7] and in test [8].
Consider `OCc1cc(C(O)CNCCCCCCOCCCCc2ccccc2)ccc1O` (configuration not stated), for which the Potency result in test [2] was “inactive”. In addition, the outcome in test [6], in test [7] and in test [8] was inactive.
Consider `CC(C)(C)[C@]1(O)CCN2C[C@H]3c4ccccc4CCc4cccc(c43)[C@@H]2C1`, for which the Potency result in test [2] and in test [3] was “inactive” throughout. Further, the Potency in test [4] was 5.85 µM (active). Also, the result in [6], in [7] and in [8] was inactive.
In the case of `CCN(CC)C(C)CN1c2ccccc2Sc2ccccc21` (configuration not stated), the Potency result in test [2], in [3] and in [4] was “inactive” in each case. In addition, the compound was classed as inactive in test [6], in test [7] and in test [8].
`CNC(=O)Oc1ccc2c(c1)[C@]1(C)CCN(C)[C@@H]1N2C`: the Potency entry in [2], in test [3] and in test [4] was “inactive” throughout. Moreover, the compound was classed as inactive in test [5], in [6], in test [7] and in test [8].
In the case of `COC(=O)C1=C(C)NC(C)=C(C(=O)OC)C1c1ccccc1[N+](=O)[O-]`, the Potency entry in [2], in test [3] and in [4] was “inactive” each time. For the same compound, the compound was classed as inactive in test [6] and in [7].
Regarding `CC(CN1c2ccccc2Sc2ccccc21)N(C)C` (configuration not stated), the Potency entry in test [2] is “inactive”. In addition, the call in test [6], in test [9], in test [7] and in test [8] was inactive.
For the compound `CC1=C(CC(=O)O)c2cc(F)ccc2/C1=C\c1ccc(S(C)=O)cc1` (configuration not stated), the Potency entry in test [2], in [3] and in test [4] was “inactive” in each case. For the same compound, the result in test [5], in test [6], in test [7] and in [8] was inactive.
For the compound `CN(C)CC[C@@H](c1ccc(Cl)cc1)c1ccccn1`, the Potency result in test [2], in [3] and in test [4] was “inactive” each time. In addition, the result in [5], in [6], in test [7] and in test [8] was inactive.
`CNCCC(Oc1ccc(C(F)(F)F)cc1)c1ccccc1` (configuration not stated): the Potency result in test [2] was “inactive”. The call in [6] and in test [7] was inactive.
Take `CC(C)(C(=O)O)c1ccc(C(O)CCCN2CCC(C(O)(c3ccccc3)c3ccccc3)CC2)cc1` (configuration not stated): the Potency entry in [2], in test [3] and in test [4] was “inactive” in each case. The compound was called inactive in test [5], in test [6], in test [7] and in [8].
On to `C[C@](N)(Cc1ccc(O)cc1)C(=O)O`, for which the Potency result in test [2], in test [3] and in [4] was “inactive” each time. For the same compound, the compound was classed as inactive in test [5], in test [6], in [7] and in [8].
Regarding `CC[C@H]1CN2CCc3cc(OC)c(OC)cc3[C@@H]2C[C@@H]1C[C@H]1NCCc2cc(OC)c(OC)cc21`, the Potency entry in test [2] and in test [3] was “inactive” in each case. Further, the compound was called inactive in [6] and in test [7].
For the compound `CC(=O)OCC(=O)[C@@]1(O)CC[C@H]2[C@@H]3CCC4=CC(=O)CC[C@]4(C)[C@H]3C(=O)C[C@@]21C`, the Potency result in [2], in [3] and in [4] was “inactive” throughout. Besides, the compound was classed as inactive in test [5], in [6], in test [7] and in test [8].
`O=C1N=C(O)CN1/N=C/c1ccc(-c2ccc([N+](=O)[O-])cc2)o1`: the Potency entry in [2], in test [3] and in [4] was “inactive” throughout. Further, the call in [5], in test [6], in [7] and in test [8] was inactive.
Consider `CC1=C(/C=C/C(C)=C/C=C/C(C)=C/C(=O)O)C(C)(C)CCC1`, for which the Potency result in [2], in test [3] and in test [4] was “inactive” in each case. The compound was classed as inactive in test [6], in test [9] and in test [7].
In the case of `NC1CCN(c2cccc(Cl)n2)CC1`, the Potency entry in [2], in test [3] and in test [4] was “inactive” throughout. Moreover, the compound was classed as inactive in test [5], in [6], in [7] and in test [8].
Regarding `CC(C)NC[C@H](O)c1ccc(O)c(O)c1`, the Potency result in test [2], in [3] and in [4] was “inactive” each time. Moreover, the result in [5], in test [6], in test [7] and in test [8] was inactive.
On to `CN(C)CCOC(C)(c1ccccc1)c1ccccn1` (configuration not stated), for which the Potency result in test [2], in test [3] and in [4] was “inactive” each time. Further, the call in [5], in test [6], in test [7] and in test [8] was inactive.
Turning to `CNCC(O)c1ccc(O)c(O)c1` (configuration not stated), the Potency entry in [2], in test [3] and in test [4] was “inactive” throughout. Further, the call in test [5], in test [6] and in test [7] was inactive.
As for `CCCn1cnc2c1c(=O)n(CCCCC(C)=O)c(=O)n2C`, the Potency entry in test [2], in test [3] and in test [4] was “inactive” in each case. The outcome in test [5], in test [6] and in test [7] was inactive.
On to `C[C@]12C[C@H](O)[C@H]3[C@@H](CCC4=CC(=O)CC[C@@]43C)[C@@H]1CC[C@@H]2C(=O)CO`, for which the Potency entry in test [2] and in test [3] was “inactive” in each case. The compound was called inactive in test [6] and in test [7].
